# Test results published in the supplement of paper PMC8371130.
# Where a name gives a salt, the structure may show the parent alone.
# Test system: HL-1
# Experiment: relative cell viability (CellTiter-Glo) vs DMSO control (% of DMSO control); higher = more viable cells
# Conditions: oxygen condition: hypoxia 48 h (1% O2) + reoxygenation 24 h; 1000 nM
# Outline: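 Cell viability was determined from CellTiter-Glo luminescence, expressed relative to vehicle-treated control cells. The cells were HL-1 mouse atrial cardiomyocytes, plated at 1000 cells per well in 384-well plates with compounds at 40, 200, 1000 or 5000 nM in 0.01% DMSO. One day after plating, they underwent 48 h of hypoxia (1% O2) in a hypoxic workstation followed by 24 h of reoxygenation in a normal incubator, or were kept in normoxia for an equal time.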
row,Structure (SMILES),relative cell viability
1,CO[C@H]1C(=O)[C@]2(C)[C@@H](OC)C[C@H]3OC[C@@]3(OC(C)=O)[C@H]2[C@H](OC(=O)c2ccccc2)[C@]2(O)C[C@H](OC(=O)[C@H](O)[C@@H](NC(=O)OC(C)(C)C)c3ccccc3)C(C)=C1C2(C)C [Cabazitaxel],39.6
2,OCC(CO)N[C@H]1C[C@](O)(CO)[C@@H](O)[C@H](O)[C@H]1O [Voglibose],113
3,COc1ccc2c(c1OC)C(=O)O[C@@H]2[C@H]1c2c(cc3c(c2OC)OCO3)CCN1C [Noscapine HCl],99.1
4,CCOC(=O)[C@H](CCc1ccccc1)N[C@H]1CS[C@H](c2cccs2)CN(CC(=O)O)C1=O [Temocapril HCl],104
5,C#C[C@]1(O)CC[C@H]2[C@@H]3CCc4cc(O)ccc4[C@H]3CC[C@@]21C [Ethinyl Estradiol],105
6,CNNCc1ccc(C(=O)NC(C)C)cc1 [Procarbazine HCl],96.6
7,O=C1O[C@H]([C@@H](O)CO)C([O-])=C1O.[Na+] [Sodium ascorbate],106
8,CCOc1ccc2nc(S(N)(=O)=O)sc2c1 [Ethoxzolamide],96.7
9,CC(CCc1ccc(O)cc1)NCC(O)c1ccc(O)cc1 (stereo unspecified) [Ractopamine HCl],108
10,CCN[C@H]1CN(CCCOC)S(=O)(=O)c2sc(S(N)(=O)=O)cc21 [Brinzolamide],62.4
11,COC(=O)CCc1ccc(OCC(O)CNC(C)C)cc1 (stereo unspecified) [Esmolol HCl],105
12,CNC1CCCN(c2c(F)cc3c(=O)c(C(=O)O)cn(C4CC4)c3c2OC)C1 (stereo unspecified) [Balofloxacin],101
13,C[C@H](N[C@@H](CCc1ccccc1)C(=O)O)C(=O)N1CCC[C@H]1C(=O)O [Enalaprilat dihydrate],102
14,O=S(=O)(O)CCS [Mesna],116
15,Cl.N=C(N)NCCC[C@H](N)C(=O)O [L-Arginine HCl],104
16,O=C1CCc2cc(OCCCCc3nnnn3C3CCCCC3)ccc2N1 [Cilostazol],111
17,CCCC(CCC)C(=O)O[C@H]1C[C@H]2CC[C@@H](C1)[N+]2(C)C [Anisotropine Methylbromide],93.2
18,CCCc1nc(C(C)(C)O)c(C(=O)OCc2oc(=O)oc2C)n1Cc1ccc(-c2ccccc2-c2nnn[nH]2)cc1 [Olmesartan medoxomil],94.7
19,CN1CCOC(c2ccccc2)c2ccccc2C1 (stereo unspecified) [Nefopam HCl],43.9
20,CCOC(=O)c1ccc(OC(=O)CCCCCNC(=N)N)cc1 [Gabexate mesylate],112
21,NCCS [Cysteamine HCl],109
22,CC(C)C[C@H](NC(=O)[C@@H](O)[C@H](N)Cc1ccccc1)C(=O)O [Ubenimex],98.2
23,CC1CCc2cc(F)cc3c(=O)c(C(=O)O)cn1c23 (stereo unspecified) [Flumequine],117
24,COC(=O)C1=C(C)NC(C)=C(C(=O)OC(C)C)C1c1cccc2nonc12 (stereo unspecified) [Isradipine],106
25,CC1(C)Cc2c(-c3ccccc3)c(-c3ccc(Cl)cc3)c(CC(=O)O)n2C1 [Licofelone],97.1
26,C#C[C@]1(O)CC[C@H]2[C@@H]3CCc4cc(OC)ccc4[C@H]3CC[C@@]21C [Mestranol],101
